This excerpt belongs to a sample that is enriched for hits.
TDP1 cell CPT – growth inhibition of DT40 Tdp1-/-;hTDP1 cells with camptothecin (screen for TDP1 inhibitors); Potency, µM (doses to about 46.2 µM), for inactives: top-dose activity change, negative = growth inhibition, actives largely listed as inhibitors; chicken DT40 Tdp1-/-;hTDP1 cells + 20 nM CPT, ATP luminescence, 48 h; 420,000 tested, 12% active; AID 686979; further: potency means the concentration at half of the fitted maximal effect; nearly all actives have a fitted effect of over 55% in size
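Chicken DT40 Tdp1-/- cells stably complemented with human TDP1 were seeded at 400 cells/well in medium containing 20 nM camptothecin, exposed to pin-transferred compounds, and grown at 37 °C for at least 48 hr. Viability was read as ATP luminescence.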
IL-1B inflam inh – inflammasome signaling inhibition, IL-1 beta readout; AID 743279; THP-1 LPS/ATP IL-1B secretion, AlphaLISA, 16 h; stronger effect = lower value; activity change, % at 57.5 µM; 360,000 tested, 4.7% active; in the data active means activity change below about -50%; inconclusive means mostly about -30% to -49%
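Secreted IL-1B measured by AlphaLISA bead assay after 16 h compound exposure of THP-1 cells; compounds (final up to 57.5 uM) added 1 h before LPS (250 ng/mL) and ATP (1.25 mM) stimulation; lower signal means less secretion.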
DT40 TDP1 no CPT – qHTS for Inhibitors of human tyrosyl-DNA phosphodiesterase 1 (TDP1): qHTS in cells in absence of CPT. DT40 Tdp1-/- hTDP1 cells, no CPT, ATP luminescence, 48 h. Potency, µM (highest dose often 46.2 µM), for inactives: top-dose activity change, negative = growth inhibition, actives largely listed as inhibitors. 420,000 tested, 15% active. AID 686978, 2013; further: potency means the concentration at half of the fitted maximal effect; nearly all actives have a fitted effect of over 55% in size
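Chicken DT40 Tdp1-/- cells complemented with human TDP1, screened without camptothecin (DMSO vehicle only), 400 cells/well. Compounds pin-transferred, cells incubated at 37 °C for at least 48 hr. Growth read as ATP-dependent luminescence (CellTiter-Glo, 30 min at RT).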
HT1080 IDH1KD tx – kills HT-1080 cells with IDH1 knockdown; HT-1080 IDH1 knockdown viability, ATP luminescence, 48 h; Potency, µM (doses to about 46.1 µM), inactives show top-dose activity, negative = toxicity, hits mostly cytotoxic; AID 686971; 360,000 tested, 2% active;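 further: potency means the concentration at half of the fitted maximal effect; 0% = DMSO wells and -100% = cell-free medium wells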
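Knockdown cells (IDH1KD HT-1080) received compounds 2 h after plating at 750 cells/well and were kept 48 h at 37 °C in 5% FBS RPMI. A CellTiter-Glo luminescence read gave % activity for curve fitting.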
HT1080-NT tox – kills 2HG-producing HT-1080-NT fibrosarcoma cells; HT-1080-NT fibrosarcoma viability, CellTiter-Glo ATP luminescence, 48 h; Potency, µM (titrated, usually from 46.1 µM), without a hit: at the top dose activity, negative = less viability, usual class: cytotoxic; 360,000 tested, 1.6% active;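 further: NT is the 2HG producing partner of a matched IDH1 knockdown line; potency means the concentration at half of the fitted maximal effect; 0% = DMSO-treated cells and -100% = media-only wells without cells; nearly all actives have a fitted effect of over 55% in size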
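Toxicity toward the 2HG-producing NT line was scored as %Activity, normalised to DMSO and no-cell wells, from CellTiter-Glo luminescence after 48 hours' treatment.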
12-LOX inh – ALOX12 (human) lipoxygenase inhibition. P18054. purified 12hLO, xylenol orange hydroperoxide absorbance. Potency, µM (top dose mostly 108 µM), for the others: at the top dose activity change, negative = inhibition, hits mostly inhibitors. 580,000 tested, 1.1% active. AID 1671190; further: potency means the concentration at half of the fitted maximal effect
Target sequence (P18054 whole entry, looked up): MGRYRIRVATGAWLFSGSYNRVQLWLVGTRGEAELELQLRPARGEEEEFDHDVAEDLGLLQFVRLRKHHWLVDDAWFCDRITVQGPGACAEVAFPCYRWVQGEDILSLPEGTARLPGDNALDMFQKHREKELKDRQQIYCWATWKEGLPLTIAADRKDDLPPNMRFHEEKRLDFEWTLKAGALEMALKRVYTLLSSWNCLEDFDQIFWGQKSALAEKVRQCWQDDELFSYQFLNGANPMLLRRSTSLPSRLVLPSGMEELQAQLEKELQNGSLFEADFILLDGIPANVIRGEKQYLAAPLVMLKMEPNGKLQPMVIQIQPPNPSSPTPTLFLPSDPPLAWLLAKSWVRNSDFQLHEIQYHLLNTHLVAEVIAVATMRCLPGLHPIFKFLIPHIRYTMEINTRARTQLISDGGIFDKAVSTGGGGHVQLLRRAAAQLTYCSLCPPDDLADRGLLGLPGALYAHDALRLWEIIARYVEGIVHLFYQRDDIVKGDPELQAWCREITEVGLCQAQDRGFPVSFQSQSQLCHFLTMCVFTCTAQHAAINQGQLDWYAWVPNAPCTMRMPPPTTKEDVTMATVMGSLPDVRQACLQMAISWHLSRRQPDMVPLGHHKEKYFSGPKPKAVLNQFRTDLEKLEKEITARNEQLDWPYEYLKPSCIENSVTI
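Purified human 12hLO (150 nM final) in 25 mM Hepes, 0.01% Triton X-100, pH 7.0 was preincubated 15 min at room temperature with compound. Then 40 uM arachidonic acid was added, 30 min. Hydroperoxide was read by Fe-XO absorbance ratio 573/405 nm.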
The depositor's hits bear a star; ? = inconclusive; . = no result shown; [ ] = another dose, or the depositor's remark. Unless noted, the call rests on the fitted dose curve; in most records, active means well fitted curve in the direction sought with a large enough effect; inconclusive means small, poorly fitted or top-dose-only effect, or another doubt; inactive means no such curve, though single readings can be large; an effect the other way counts as inactive or inconclusive. Unless noted, on the % scale 0 is the no-effect control and ±100 the full control effect.

SMILES	TDP1 cell CPT	IL-1B inflam inh	DT40 TDP1 no CPT	HT1080 IDH1KD tx	HT1080-NT tox	12-LOX inh
Cc1c(Cl)cccc1Nc1ncccc1C(=O)O	?	35.7	?	-5.2%	-1.1%	75.7%
CCn1c(-n2nc(C)c(C)c2C)nc2c1c(=O)n(CC(=O)OC)c(=O)n2C	.	.	.	.	.	44.1%
O=C(C(=O)N(Cc1ccccc1)Cc1ccccc1)c1c(-c2ccccc2)[nH]c2ccccc12	10.3µM*	?	20.6µM*	?	?	?
N#Cc1nc(-c2ccco2)oc1N1CCN(CC(=O)Nc2cccc(Br)c2)CC1	.	.	.	.	.	38.8%
O=C(c1cccs1)c1cn(CC(=O)N2CCc3ccccc3C2)c2ccccc12	23.1µM*	-9.2	?	?	-16.6%	64.6%
O=c1c2c(n3cnnc3n1C1CCCCC1)-c1ccccc1CC21CCCCC1	20.6µM*	16.4	25.9µM*	26.3%	-0.9%	3.1%
COc1ccc(CN2CCN(CCC=C(C)C)CC2CCO)cc1C (configuration not stated)	.	.	.	.	.	6.7%
CCCN1C(=O)NC(c2cccc(Cl)c2Cl)C(C(=O)Nc2cc(C)on2)=C1C (configuration not stated)	.	.	.	.	.	-2.9%
CC(C)CN(C(=O)Cn1nc(-c2ccc(Cl)cc2)ccc1=O)C1CCS(=O)(=O)C1 (configuration not stated)	.	.	.	.	.	23.5%
CCN(C(=O)C(=O)c1c[nH]c2ccccc12)c1ccc(OC)cc1	.	.	.	.	.	-24.2%
CCOc1ccc2nc(N3C(=O)/C(=C/c4ccccc4)NC3=S)sc2c1	23.1µM*	20.3	?	8.8%	2.2%	-14.9%
CCCCN1C(=O)C(CC(=O)NC2CCCC2)Sc2ncccc21 (configuration not stated)	.	.	.	.	.	-12.2%
Nc1[nH]c(C(=O)c2ccccc2)c(-c2ccc(Cl)cc2)c1C(=O)c1c[nH]c2ccccc12	.	.	.	.	.	-24.5%
CCCCn1c(-c2ccc(Br)cc2F)nc2c1c(=O)[nH]c(=O)n2CC(C)C	20.6µM*	-68.4*	23.1µM*	-24.4%	?	?
O=C(O)CNc1nc(NCc2ccc(Cl)cc2)ccc1[N+](=O)[O-]	-1.9%	-12.7	-9.0%	4.2%	2.8%	?
O=C(Nc1nc2c(s1)CCCC2)c1cc(-c2ccncc2)nc2ccccc12	?	15.3	16.4µM*	-4.7%	-7.8%	-25.8%
Nc1nccnc1C(=O)NCc1ccc(Cn2cnc3ccccc32)cc1	.	.	.	.	.	2.5%
CCOc1ccc(S(=O)(=O)NCCc2sc(-c3ccc(OC)cc3)nc2C)cc1	.	.	.	.	.	0.6%
Cc1ccc(S(=O)(=O)n2nccc2-c2c(-c3ccccc3)noc2C)cc1	?	.	18.4µM*	?	?	92.8%
COc1ccc(Cn2c(C)nc3c(c2=O)c2nc4ccccc4nc2n3Cc2ccco2)cc1	14.6µM*	0.0	8.2µM*	?	?	?
CN(CC(=O)Nc1cccc(C(F)(F)F)c1)S(=O)(=O)c1ccc2[nH]c3c(c2c1)CCCC3	?	.	?	.	.	-4.4%
CCN(CC)C(=O)C1=C(C)N(Cc2ccc(OC)cc2)C(=O)C(CC(=O)NCCc2ccccn2)C1 (configuration not stated)	-5.1%	-14.1	-23.6%	-5.3%	-5.5%	-88.0%
N#C/C(=C\c1ccc(-c2ccc(Br)cc2)o1)c1ccccc1	.	.	.	.	.	-2.0%
O=S(=O)(c1ccccc1)N1CCN(Cc2nnc(-c3ccccc3)o2)CC1	-20.4%	-1.6	?	9.4%	3.9%	1.7%
COc1cccc(CNC(=O)Cn2c(=O)cc(C)c3c(C)nn(C)c32)c1OC	23.1µM*	.	18.4µM*	.	.	-16.1%
SMILES	TDP1 cell CPT	IL-1B inflam inh	DT40 TDP1 no CPT	HT1080 IDH1KD tx	HT1080-NT tox	12-LOX inh
CC1=C(C(=O)Nc2ccccc2)C(c2cccs2)n2nnnc2N1 (configuration not stated)	2.8%	-5.0	-13.9%	4.6%	2.8%	-22.5%
CCOC(=O)c1ccc(-n2c(=O)[nH]c3ccccc3c2=O)cc1	-14.2%	-60.4*	-13.9%	11.2%	20.1%	99.2%[57.4 µM]
CC(C)CCN(Cc1ccco1)C(=O)c1cc2c(Cl)nc3ccccc3c2s1	?	.	16.4µM*	.	.	-15.4%
Cc1ccc(SCCc2cc[n+](CC(=O)c3ccccc3)cc2)cc1	16.4µM*	-150.8*	16.4µM*	-1.2%	1.1%	21.1%
Cc1[nH]c2ccccc2c1C(=O)c1c(N)[nH]c(C(=O)c2ccccc2)c1-c1ccc(Cl)cc1	.	.	.	.	.	-25.0%
CCN(CC)c1nc2ccccc2nc1C(=O)Nc1cccc(F)c1	.	.	.	.	.	1.1%
COc1ccc(-c2ccc(OC)c([C@H]3[C@H]4C=CC[C@@H](C)[C@@H]4C(=O)N3Cc3ccccc3)c2)cc1OC	?	-16.8	16.4µM*	6.0%	12.8%	?
CCc1cnc(Nc2nc(C(N)c3ccccc3Cl)cs2)nc1 (configuration not stated)	?	-12.8	?	-1.0%	-22.0%	5.3%
COc1ccc(Nc2ccccc2N)cc1	?	-50.4*	20.6µM*	?	-13.1%	?
O=C(OCc1ccccc1)c1cc2ccccc2[nH]1	.	.	.	.	.	18.8%
O=C(Cc1cccnc1)NC1CCN(c2cnn(CC3CC3)c(=O)c2)CC1	.	.	.	.	.	24.8%
O=C(O)c1ccccc1N=Cc1c(O)n(-c2nccs2)c(=O)c2ccccc12	?	40.1	-28.8%	-0.5%	-4.2%	-20.2%
Cc1ccc([N+](=O)[O-])cc1-c1[nH]c(-c2ccc(O)c(O)c2)nc1-c1ccccc1	16.4µM*	3.5	16.4µM*	-25.3%	-8.7%	?
CCOC(=O)Cn1c(=O)c2c(nc(N3CCCCC3)n2Cc2ccccc2)n(C)c1=O	20.6µM*	-0.7	14.6µM*	-5.9%	-26.6%	0.0%
COc1ccc(CNc2cc([N+](=O)[O-])ccc2OC)cc1	-18.6%	-23.3	-17.5%	1.0%[9.24 µM]	-17.6%	?
CCOC(=O)C1=C(Nc2ccccc2)CC(C)(O)C(C(=O)OCC)C1c1ccc(Br)cc1 (configuration not stated)	?	-27.3	16.4µM*	-11.4%	-0.6%	-3.0%
O=C(N/N=C\c1ccncc1)c1ccccc1O	24.3%	0.0	-4.2%	-4.9%	-10.3%	-1.1%
COc1ccc(-c2c(-c3ccsc3)oc(=O)c3cc(OC)c(OC)cc23)cc1	?	39.8	?	9.1%	12.8%	-15.4%
